# KB-V1 MDR tox – KB-V1 MDR subline cytotoxicity; KB-V1 MDR cells viability, CellTiter-Glo, 72 h; Potency, µM (highest dose often 46.1 µM), actives largely listed as cytotoxic; actives 3.4% (n = 400,000); note: % is set by controls: 0 for no effect and ±100 for the full control effect; nearly all actives have a fitted effect of over 60% in size
#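 Potencies derive from concentration-effect curves fitted to normalized luminescence (CellTiter-Glo) of KB-V1 cells treated for 72 h at 37 degrees C in phenol-red-free DMEM containing 10% FBS.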
# HT1080-NT tox – kills 2HG-producing HT-1080-NT fibrosarcoma cells; HT-1080-NT fibrosarcoma viability, CellTiter-Glo ATP luminescence, 48 h; Potency, µM (highest dose often 46.1 µM), inactives show at the highest dose activity, negative = less viability, usual class: cytotoxic; actives 1.6% (n = 360,000);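 note: NT is the 2HG producing partner of a matched IDH1 knockdown line; 0% = DMSO-treated cells and -100% = media-only wells without cells; nearly all actives have a fitted effect of over 55% in size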
#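 Viability by CellTiter-Glo luminescence after 48 h compound exposure at 37C of HT-1080-NT cells (750/well, RPMI, 5% FBS). % activity scaled between DMSO wells and medium-only wells, then curve-fitted and categorized by curve class.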
# MCF10A rerep – DNA re-replication induction in MCF 10a cells; MCF 10A DNA re-replication, Hoechst nuclear intensity, 48 h; Potency, µM (titrated, usually from 46.1 µM), for the others: top-dose activity, positive = re-replication, hits mostly activators; actives 2.9% (n = 350,000); AID 624296; note: % of control where 0% means no effect; nearly all actives have a fitted effect of over 50% in size
# HT1080 IDH1KD tx – kills HT-1080 cells with IDH1 knockdown. AID 686971. Potency, µM (titrated, usually from 46.1 µM), for the others: top-dose activity, negative = toxicity, most hits filed as cytotoxic. actives 2% (n = 360,000). HT-1080 IDH1 knockdown viability, ATP luminescence, 48 h;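 note: 0% = DMSO wells and -100% = cell-free medium wells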
#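 After a 2 h attachment period, IDH1KD HT-1080 cells took pin-transferred compound for 48 h at 37 °C; ATP-based luminescence after 10 min room-temperature reagent incubation reported viability.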
# KB-3-1 cytotox – KB-3-1 parental cell cytotoxicity. Potency, µM (series often up to 46.1 µM), hits mostly cytotoxic. AID 1347075. KB-3-1 viability, CellTiter-Glo ATP luminescence, 72 h. actives 1.4% (n = 400,000); note: % is set by controls: 0 for no effect and ±100 for the full control effect; nearly all actives have a fitted effect of over 60% in size
#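 Screening of KB-3-1 cells (DMEM, 10% FBS, phenol-red free) ran from lowest to highest compound concentration; after 72 h at 37 °C viability was read luminescently and curves fitted.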
# SW480 rerep – inducers of DNA re-replication in SW480 colon cancer cells. SW480 DNA re-replication, Hoechst DNA content imaging, 48 h. Potency, µM (series often up to 46.1 µM), for inactives: at the top dose re-replication activation, usual class: activators. actives 1.8% (n = 340,000); note: % of control where 0% means no effect; nearly all actives have a fitted effect of over 55% in size
#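 Image-based DNA-content assay: after two days of treatment, nuclei were labelled with the DNA dye Hoechst and imaged, and hits were compounds raising the count of nuclei showing high fluorescence intensity.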
# * = called active by the depositor; i = inactive; ? = inconclusive; / = not tested or not shown; [ ] = remark or other dose. A selection: hits, their analogues and other compounds. The true share with any hit is near 8%. Calls come from the whole dose curve; as a rule, active = well fitted curve in the direction sought with a large enough effect; inconclusive = small, poorly fitted or top-dose-only effect, or another doubt; inactive = no such curve, though single readings can be large; an effect the other way counts as inactive or inconclusive. Potency is the fitted concentration of half-maximal effect.
SMILES,KB-V1 MDR tox,HT1080-NT tox,MCF10A rerep,HT1080 IDH1KD tx,KB-3-1 cytotox,SW480 rerep
CCCCCOc1ccc(C(=O)OC(C)C(=O)NCc2ccco2)cc1 (stereo not given),?,?,-1.5%,20.6µM*,?,?
COc1ccccc1-c1ncn(Cc2cccc(-c3ccccc3)c2)c1CC(C)C,16.4µM*,18.4µM*,/,?,?,/
O=C(c1cccc(S(=O)(=O)NCc2ccccc2)c1)N1CCN(c2ccccc2)CC1,i,?,6.51µM*,?,?,?
C(#Cc1ccc(C#CCN2CCOCC2)cc1)CN1CCOCC1,18.4µM*,-5.1%,2.6%,2.0%,i,8.2%
CN(C(=O)CSc1nc2ccc(NC(=O)c3cccs3)cc2s1)c1ccccc1,?,/,/,/,i,/
COc1cc(OC)cc(C(=O)NCC(=O)OCc2cc(=O)oc3cc(OC)ccc23)c1,i,5.6%,-5.2%,6.9%,i,-3.4%
CCCCCCn1c(O)c(/C=C2\C=NN=C2c2ccccc2)sc1=S,?,-13.2%,?,?,i,?
COc1ccccc1CNC(=O)c1cnn(-c2ccc(F)cc2F)c1C1CCN(C(=O)OC(C)(C)C)CC1,i,/,/,/,i,/
CCCCOc1ccc(-c2nn(-c3ccccc3)cc2C2NC(=O)NC(C)=C2C(=O)OCC)cc1 (stereo not given),i,/,/,/,i,/
COCCNC(=O)CN1C(=O)COc2ccc(S(=O)(=O)N3CC(C)CC(C)C3)cc21 (stereo not given),i,-15.1%,0.3%,3.9%,i,-0.5%
CCC(C)(C)C1CCC(NC(=O)c2ccc(S(=O)(=O)N3CCOCC3)cc2)CC1 (stereo not given),i,0.9%[9.24 µM],6.51µM*,-27.7%,?,-3.2%
OC(CNCCC(c1ccccc1)c1ccccc1)COc1ccccc1 (stereo not given),?,?,?,23.1µM*,i,1.5%
CCCS(=O)(=O)N1CCN(Cc2ccc3c(c2)c2ccccc2n3CC)CC1,i,?,13µM*,?,i,?
COc1ccc(-c2cn3nc(N4CCCC(C(=O)NCc5ccccc5C)C4)sc3n2)cc1 (stereo not given),i,/,/,/,i,/
COC(=O)[C@@]12C[C@@H](CC(=O)NCc3cccc4ccccc34)C(=O)N(CCc3ccc(OC)c(OC)c3)C1=CCC(C)(C)C2,23.1µM*,?,/,-23.6%,?,/
O=C1CCc2cc(-c3csc(-c4ccc(O)cc4)n3)ccc2N1,i,/,/,/,i,/
CCN(CC)S(=O)(=O)c1ccc2c(c1)N(CC(=O)N1CCN(c3cccc(C(F)(F)F)c3)CC1)C(=O)CO2,i,/,/,/,i,/
Cc1cccc(-c2nn(-c3ccccc3)cc2C(=O)N2CCN(C3CCS(=O)(=O)C3)CC2)c1 (stereo not given),16.4µM*,-3.2%,0.6%,0.6%,i,0.1%
CC1=C(C(=O)N(C)C)CC(CC(=O)NC2CCCC2)C(=O)N1Cc1ccc(F)cc1 (stereo not given),i,2.8%,/,4.9%,i,/
COC(=O)C1=C(C)N(C(C)C)C(=O)C1(NC(=O)c1ccccc1OC)C(F)(F)F (stereo not given),i,/,/,/,i,/
COc1ccc(CCNC(=O)COC(=O)/C=C/c2ccc3c(c2)OCO3)cc1OC,i,-1.3%,10.0%,10.3%,i,-0.5%
COc1ccc(CCN2C(=O)c3ccccc3NC2c2cc(Cl)c(O)c(OC)c2)cc1 (stereo not given),?,1.64µM*,2.59µM*,2.91µM*,?,8.2µM*
CN(Cc1ccccc1)Cc1nc2c(c(=O)n(C)c(=O)n2C)n1CCCc1ccccc1,16.4µM*,14.0%,?,21.3%,i,-6.4%
CCOC(=O)c1sc2ncnc(NCC(c3cccs3)N(C)C)c2c1C (stereo not given),20.6µM*,-19.6%,28.4%,-13.0%,i,3.9%
Cc1ccc2oc(-c3cccc(NC(=O)c4cccc5c(Cl)cccc45)c3)nc2c1,?,/,/,/,i,/
SMILES,KB-V1 MDR tox,HT1080-NT tox,MCF10A rerep,HT1080 IDH1KD tx,KB-3-1 cytotox,SW480 rerep
Cc1cccn2c(=O)c3cc(C(=O)NCc4ccco4)c(=N)n(C(C)C)c3nc12,?,-10.8%,15.0%,-6.1%,i,?
CCCCN(c1ccccc1)c1ncnc2c1cnn2-c1ccc(Cl)cc1,i,/,/,/,i,/
O=C(O)/C=C/c1ccc2c(c1)S(=O)(=O)N(C1CCCC1)[C@H]2CC(=O)O,i,/,/,/,i,/
CCOC(=O)C/C(N)=N/NC(=O)c1ccc(Cl)cc1Cl,i,-16.3%,-36.4%,5.4%,i,?
COc1cc(C(=O)Oc2ccccc2/C=N/NC(=O)c2ccc(C)cc2)cc(OC)c1OC,i,?,?,?,8.2µM*,?
Cc1noc(C)c1S(=O)(=O)Nc1ccc(C(C)C)cc1,i,-6.9%,23.1µM*,-0.2%,i,?
N#Cc1cc2c(=O)n3ccccc3nc2n(-c2nnc(SCc3ccc(F)cc3)s2)c1=O,i,/,/,/,i,/
Cc1ccccc1CN1[C@@H](C(C)C)COCCS1(=O)=O,i,-5.5%,-13.2%,-4.7%,i,-9.8%
O=C(c1cccc(S(=O)(=O)NCc2ccccc2)c1)N1CCN(c2ccccc2Cl)CC1,i,?,?,?,?,16.4µM*
COc1ccc(CCNC(=O)c2c(C)oc3ncn(CC(C)C)c(=O)c23)cc1OC,i,/,/,/,i,/
CCCOc1ccc(NC(=O)CCC(=O)NC(C)c2ccccc2)cc1 (stereo not given),i,10.0%,-0.5%,9.8%,i,-36.2%
Cc1ccc(C(=O)N2CCN(c3cccc(Cl)c3)CC2)cc1C,?,?,18.4µM*,?,?,11.6µM*
O=C1Nc2ccccc2OC1CC(=O)N1CCN(c2cccc(C(F)(F)F)c2)CC1 (stereo not given),?,-15.3%,5.1%,20µM*,i,9.5%
O=c1cc(-c2ccccc2Cl)oc2c([N+](=O)[O-])c(O)cc(O)c12,i,-28.8%,0.82µM*,-29.3%,i,-3.5%
Cc1cc(/C=C2\C(=N)N3N=C(S(C)(=O)=O)SC3=NC2=O)c(C)n1Cc1ccccc1,i,-14.9%,20.6µM*,12.9%,i,?
Cc1cc(C)cc(NC(=O)C(C)N2Cc3ccccc3C2=O)c1 (stereo not given),i,/,/,/,i,/
O=[N+]([O-])c1c(Nc2ccccc2O)ccc2nonc12,i,-1.6%,?,-10.0%,i,26.1%
